Bioassay records deposited in PubChem BioAssay by National Center for Advancing Translational Sciences (NCATS).
Rows were chosen to be rich in hits. Some 3.6% of all compounds tested hit in one or more screens of this group.
ClpP mod – qHTS Assay for Activators of ClpP. ATP-dependent Clp protease proteolytic subunit (Bacillus subtilis (strain 168)), P80244. Potency, µM (top dose mostly 57.5 µM), for the others: top-dose activity change, negative = active. hit rate 1.9% among 340,000. purified B. subtilis ClpP, FRET peptide cleavage, 20 min. AID 651965, 2013; active means well fitted falling curve with a large enough effect; inconclusive means small, poorly fitted or top-dose-only effect; inactive means no such curve, though single readings can be large or run the other way; further: the source files actives as falling curves though it sought activators and does not explain the sign; nearly all actives have a fitted effect of over 65% in size
Target sequence (P80244 whole entry, looked up): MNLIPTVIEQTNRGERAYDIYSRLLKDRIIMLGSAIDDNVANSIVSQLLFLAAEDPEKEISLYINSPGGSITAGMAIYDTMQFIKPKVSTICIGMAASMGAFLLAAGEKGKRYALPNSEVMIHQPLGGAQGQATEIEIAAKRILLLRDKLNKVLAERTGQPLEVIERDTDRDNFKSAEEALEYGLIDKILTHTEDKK
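ClpP 10 microg/mL final, pH 8 Tris/KCl buffer with BSA, glycerol, Tween-20; compound pinned in; FRET-FV substrate; RT 20 min; Ex320/Em430; ΔFRET vs ADEP 5.8 microM, DMSO, no enzyme.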
aSyn yeast inh – rescues yeast growth from alpha-synuclein toxicity; AID 652106; hit rate 0.14% among 370,000; Potency, µM (doses to about 46.1 µM), for inactives: top-dose growth rescue (activation), most hits filed as activators; Yeast expressing alpha-synuclein, growth rescue, BacTiter-Glo, 24 h; further: % of control where 0% means no effect; nearly all actives have a fitted effect of over 65% in size
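Screening used galactose-induced yeast with toxic alpha-synuclein levels, exposed to compound for 24 hr at 30 deg C. Cell growth, read with BacTiter-Glo luminescence, gave the measured signal.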
TDP43 rescue – inhibitors of TDP-43 toxicity in yeast; hit rate 1.8% among 410,000; AID 652104; Potency, µM (titrated, usually from 46.1 µM), inactives show at the highest dose growth rescue (activation), hits mostly activators; TDP-43 expressing yeast growth rescue, BacTiter-Glo, 24 h; further: % of control where 0% means no effect; nearly all actives have a fitted effect of over 50% in size
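Readout is BacTiter-Glo luminescence of cell growth, so inhibitors register as activators. TDP-43-expressing yeast at OD600=0.02 in galactose medium, after raffinose pregrowth to mid-log, were incubated with compound for 24 hr at 30 deg C.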
Abeta rescue – restores growth of yeast expressing A-beta42 peptide | yeast expressing A-beta42, growth rescue, OD600, 48 h; response scale: 0% DMSO, 100% iron-clioquinol control | Potency, µM (highest dose often 46.1 µM), hits mostly activators | hit rate 0.063% among 410,000 | AID 1347071; further: nearly all actives have a fitted effect of over 55% in size
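Yeast growth medium received pinned compounds, then yeast cells expressing toxic A-beta were added; plates incubated at 30 C for 48 hr. Growth read as absorbance at 600 nm, normalized to DMSO and equimolar FeCl3 plus clioquinol controls.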
FUS yeast rescue – rescues growth of FUS-expressing yeast | Potency, µM (highest dose often 76.6 µM), usual class: activators | hit rate 0.24% among 390,000 | S. cerevisiae FUS-expressing, growth rescue, OD600, 24 h;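 further: plate controls were DMSO vehicle for no effect and reference control for full effect; nearly all actives have a fitted effect of over 55% in size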
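Galactose (2%) drives FUS expression in yeast precultured in raffinose; seeding density OD 0.005. Test compounds incubated 24hr at 30C and 99% humidity before absorbance at 600 nm was measured.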
Mm-Cpn inhibitor – M. maripaludis TRiC chaperonin inhibition. purified Mm-Cpn ATPase, ADP Transcreener TR-FRET. Potency, µM (top dose mostly 76.9 µM), for inactives: top-dose activity, negative = inhibition, actives largely listed as inhibitors. hit rate 0.031% among 330,000. AID 504842; further: on the % scale 0 is the no-effect control and ±100 the full control effect; nearly all actives have a fitted effect of over 80% in size
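Inhibition of chaperonin ATP hydrolysis is measured as reduced ADP production, detected by competitive TR-FRET in which signal falls with ADP. Final enzyme 25 nM and ATP 10 uM, reacted 30 min at 37°C.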
Active calls of the source: *; i = inactive; u = inconclusive; x = not tested or not shown; ! = a repeat was not active. Unless noted, the call rests on the fitted dose curve; in most records, active means well fitted curve in the direction sought with a large enough effect; inconclusive means small, poorly fitted or top-dose-only effect, or another doubt; inactive means no such curve, though single readings can be large; an effect the other way counts as inactive or inconclusive. Potency means the concentration at half of the fitted maximal effect.

SMILES | ClpP mod | aSyn yeast inh | TDP43 rescue | Abeta rescue | FUS yeast rescue | Mm-Cpn inhibitor
Cc1ccc(Nc2c(-c3ccc(N4CCOCC4)cc3)nc3c(C)cccn23)cc1 | 4% | x | 19% | i | i | x
OC(c1ccc(F)cc1)c1nc(/C=C/c2ccccc2)cs1 (stereo not given) | -6% | 18% | u | i | i | x
Cc1cc(C)c(OCC(=O)N(Cc2ccco2)Cc2ccco2)c(C)c1 | 1% | x | -9% | i | i | x
COc1ccccc1C(=O)NC1=NC(c2ccc(Br)cc2)CC(=O)N1 (stereo not given) | 32µM* | x | 19% | i | i | x
CCOC(=O)CSc1c(-c2cccs2)[nH]c2ccccc12 | 1% | 4% | 16µM* | u | i | -2%
O=C(CSc1c2c(nc3ccc(Cl)cc13)CCCC2)N1CCCCC1 | 0% | x | 16µM* | i | i | x
COc1ccccc1NC(=O)CN(C)S(=O)(=O)c1ccc2c(c1)c(=O)n(C)c(=O)n2C | 0% | x | 26% | i | i | x
Cc1cc(C)cc(Cn2c(C)c(C(=O)N(C)Cc3ccc(F)cc3)sc2=O)c1 | 2% | 10% | 32µM* | i | i | x
COC(=O)C1CCCCN1C(=O)c1ccc2oc(Cc3ccccc3)nc2c1 (stereo not given) | 28µM* | 5% | u | i | x | -5%
O=C(N/N=C/c1cc(Cl)cc(Cl)c1O)c1ccncc1 | 1% | 13% | u | i | i | 1%
O=C(CCC(=O)c1cccs1)OCc1ccc([N+](=O)[O-])cc1 | -1% | 0% | 11µM* | i | i | -6%
CCOc1cc(/C=C2\SC(=S)N(Nc3ccccc3)C2=O)ccc1O | -2% | -11% | -21% | i | i | -1%
Fc1ccccc1CNc1ncnc2sccc12 | x | -2% | 11µM* | i | i | 2%
Cc1cccc(-n2c(SCc3cc(=O)n4ccsc4n3)nc3ccccc32)c1 | -9% | 11% | 22µM* | i | i | -12%
O=C(Cn1c(=O)sc2ccccc21)NCc1ccccn1 | -2% | -2% | 8% | i | i | -2%
COc1ccc(-c2noc(CSCC(=O)Nc3cccc(C(F)(F)F)c3)n2)cc1OC | -2% | x | 0% | i | i | x
Cc1c(NC(=S)NC(=O)C(C)(C)C)cccc1[N+](=O)[O-] | -5% | 1% | 14µM* | i | i | 3%
CCC(Sc1nc2ccsc2c(=O)n1Cc1ccc(C(=O)O)cc1)C(=O)Nc1ccc(Cl)cc1 (stereo not given) | 0% | -3% | 21% | i | 35µM* | x
O=C(/C=C/c1ccco1)OCn1nnc2ccccc2c1=O | x | 1% | u | i | i | 2%
COC(=O)c1sc(=S)sc1C(=O)OC | 0% | u | 13µM* | i | i | u
Cc1nc(S(=O)(=O)c2ccc(Cl)cc2Cl)nc2c1CCC2 | -1% | 2% | -1% | i | i | 0%
Cc1cccc(NC(=O)CC2SC(=O)N(c3ccccc3)C2=O)c1 (stereo not given) | 35µM* | -10% | 26% | i | x | 1%
Cc1cc(C)n2nc(C(=O)NCc3ccccc3)nc2n1 | 2% | -6% | -16% | i | i | 0%
Cc1ccc(-c2cc(C)nc3ncnn23)cc1 | 5% | 1% | 26% | i | i | -2%
COC(=O)N1C(=O)[C@](c2ccc(OC)cc2)(C(C)C)N1C(=O)OC | 2% | 19% | 18µM* | i | i | -1%
COc1ccc2cc(-c3csc(-c4cccnc4)n3)ccc2c1 | -8% | 2% | 22% | i | i | -4%
O=C(Cn1nc(Cl)nc1Cl)c1ccc(F)cc1 | 1% | 2% | 24% | i | i | -5%
